TDP1 block: qHTS Assay for Inhibitors of Tyrosyl-DNA Phosphodiesterase (TDP1). Tyrosyl-DNA phosphodiesterase 1 (Homo sapiens), Q9NUW8. recombinant TDP1, AlphaScreen DNA substrate cleavage. Potency, µM (series often up to 130 µM), for the others: top-dose activity change, negative = inhibition, most hits filed as inhibitors. hit rate 0.28% among 350,000. AID 485290, 2010; note: potency is the fitted concentration of half-maximal effect; % is set by controls: 0 for no effect and ±100 for the full control effect; nearly all actives have a fitted effect of over 40% in size
Target sequence (Q9NUW8 whole entry, looked up): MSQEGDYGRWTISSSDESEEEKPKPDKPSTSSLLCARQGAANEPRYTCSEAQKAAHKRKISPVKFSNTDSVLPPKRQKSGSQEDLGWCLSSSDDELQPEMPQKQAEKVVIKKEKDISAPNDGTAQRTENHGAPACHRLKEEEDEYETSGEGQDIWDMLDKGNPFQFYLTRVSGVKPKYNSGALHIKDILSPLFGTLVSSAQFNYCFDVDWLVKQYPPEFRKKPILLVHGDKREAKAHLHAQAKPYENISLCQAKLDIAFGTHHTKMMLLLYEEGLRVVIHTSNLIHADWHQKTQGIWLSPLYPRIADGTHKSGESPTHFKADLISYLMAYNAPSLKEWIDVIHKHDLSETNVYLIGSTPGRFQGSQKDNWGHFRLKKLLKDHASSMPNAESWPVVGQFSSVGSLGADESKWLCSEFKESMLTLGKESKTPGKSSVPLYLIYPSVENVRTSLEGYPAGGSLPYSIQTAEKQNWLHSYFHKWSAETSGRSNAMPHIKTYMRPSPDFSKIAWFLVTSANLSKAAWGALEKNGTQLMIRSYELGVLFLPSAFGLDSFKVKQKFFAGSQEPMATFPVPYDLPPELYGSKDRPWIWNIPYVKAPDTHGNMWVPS
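Signal: AlphaScreen proximity between streptavidin donor and anti-FITC acceptor beads on intact substrate. Reaction: Tdp1 1 nM, substrate 15 nM final, 5 min RT after 15 min compound preincubation.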
DT40 TDP1 no CPT: qHTS for Inhibitors of human tyrosyl-DNA phosphodiesterase 1 (TDP1): qHTS in cells in absence of CPT; DT40 Tdp1-/- hTDP1 cells, no CPT, ATP luminescence, 48 h; Potency, µM (doses to about 46.2 µM), without a hit: at the highest dose activity change, negative = growth inhibition, actives largely listed as inhibitors; hit rate 15% among 420,000; AID 686978, 2013; note: potency is the fitted concentration of half-maximal effect; % is set by controls: 0 for no effect and ±100 for the full control effect; nearly all actives have a fitted effect of over 55% in size
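No-CPT arm: Tdp1-/-;hTDP1 DT40 cells (400/well) plus compounds, incubated ≥48 hr at 37 °C. Readout CellTiter-Glo luminescence.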
DT40 TDP1 CPT: qHTS for Inhibitors of human tyrosyl-DNA phosphodiesterase 1 (TDP1): qHTS in cells in presence of CPT; AID 686979, 2013; Potency, µM (titrated, usually from 46.2 µM), without a hit: at the highest dose activity change, negative = growth inhibition, hits mostly inhibitors; chicken DT40 Tdp1-/-;hTDP1 cells + 20 nM CPT, ATP luminescence, 48 h; hit rate 12% among 420,000; note: potency is the fitted concentration of half-maximal effect; % is set by controls: 0 for no effect and ±100 for the full control effect; nearly all actives have a fitted effect of over 55% in size
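Chicken DT40 Tdp1-/- cells stably complemented with human TDP1 were seeded at 400 cells/well in medium containing 20 nM camptothecin, exposed to pin-transferred compounds, and grown at 37 °C for at least 48 hr. Viability was read as ATP luminescence.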
uPA surface inh: qHTS for Inhibitors of Cell Surface uPA Generation. cell surface uPA generation assay, qHTS. Potency, µM (titrated, usually from 38.3 µM), without a hit: top-dose activity change, negative = inhibition, hits mostly inhibitors. hit rate 0.31% among 330,000. AID 540303, 2011; active = well fitted inhibition curve with a large enough effect; inconclusive = small, poorly fitted or top-dose-only effect; inactive = no such curve, though single readings can be large or run the other way; tested in mouse RAW 264.7 cells; note: potency is the fitted concentration of half-maximal effect; % is set by controls: 0 for no effect and ±100 for the full control effect; nearly all actives have a fitted effect of over 55% in size
miR-21 act: qHTS Assay for Modulators of miRNAs and/orActivators of miR-21 | 340,000 tested, under 10 active | AID 2288, 2010 | Potency, µM (doses to about 38.3 µM), for inactives: at the highest dose activity change, positive = activation, most hits filed as activators | HeLa miR-21 FLuc reporter, luciferase, 48 h;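 note: % of control where 0% means no effect; miR-21 action dims this reporter so a rising signal means less miR-21 action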
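Compounds were titrated across several concentrations (up to approximately 40 uM) and incubated 48 hours with HeLa miR-21-FLuc reporter cells (miR-21 target sequence downstream of FLuc, endogenous miR-21). Readout was firefly luciferase luminescence after lytic detection reagent.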
The depositor's hits bear a star; ? = inconclusive; . = not tested or not shown; [ ] = another dose, or the depositor's remark. Rows were chosen to be rich in hits. Some 16% of all compounds tested hit in one or more screens of this group. Unless noted, calls come from the whole dose curve; as a rule, active = well fitted curve in the direction sought with a large enough effect; inconclusive = small, poorly fitted or top-dose-only effect, or another doubt; inactive = no such curve, though single readings can be large; an effect the other way counts as inactive or inconclusive.

SMILES	TDP1 block	DT40 TDP1 no CPT	DT40 TDP1 CPT	uPA surface inh	miR-21 act
CCCN1CCC(C(=O)NC(c2ccc(F)cc2)c2ncccc2C)CC1 (stereo not drawn)	.	-26%	?	.	.
O=C(O)CCC(=O)C(=O)O (tested in a mixture with another compound)	15%[56.1 µM]	15%	11%	.	.
O=C(NCc1ccc(Cl)cc1)c1ccc(S(=O)(=O)N2CCCCC2)cc1	0%	?	-5%	-6%	.
O=C(CCNS(=O)(=O)c1ccc(F)c(Cl)c1)NCc1ccccc1F	1%	4%	-5%	-5%	.
COc1ccc(-c2cc(NC=O)c3ncc(-c4cccc(OC)c4)n3c2)cc1	.	5.2µM*	5.8µM*	.	.
Cc1cc(=O)c2cc(C(=O)Nc3ccccc3C)ccc2[nH]1	3%	-18%	-13%	.	8%
COc1cc(NC(=O)C(CC(C)C)N2Cc3ccccc3C2=O)cc(OC)c1 (stereo not drawn)	9%	?	-15%	.	-2%
O=C(CNC(=O)c1ccccc1F)N/N=C/c1cc(Br)ccc1OCc1ccccc1	3%	23µM*	?	11%	-28%
CCN(CC)c1ccc(CNc2nc3ccccc3n2CCN2CCOCC2)cc1	10%	18µM*	?	-4%	15%
CCN(CC)CCNC1=NCCn2c1cc1cc(OC)ccc12	5%	?	21µM*	4%	-3%
CC1CC(C)CN(S(=O)(=O)c2ccc(NC(=O)CCNC(=O)c3ccc([N+](=O)[O-])cc3)cc2)C1 (stereo not drawn)	1%	9%	?	-4%	.
S=c1[nH]c(-c2ccccc2)cn1/N=C/c1ccc(Br)cc1	5%	4.6µM*	3.7µM*	-1%	2%
CC1N=C(SCC(=O)c2ccc(F)cc2)N2C(C)N=C(SCC(=O)c3ccc(F)cc3)N12 (stereo not drawn)	.	4.1µM*	4.1µM*	.	.
Cc1cc(Br)ccc1NC(=O)C(C)c1ccc([N+](=O)[O-])cc1 (stereo not drawn)	0%	26µM*	?	8%	-8%
Cc1nc2c(-c3ccc(F)cc3)c(C)[nH]n2c(=O)c1Cl	.	?	?	-9%	7%
Fc1ccc(Nc2nc(SCc3ccc(Cl)cc3)nc3ccccc23)cc1	-10%	-102%	?	.	11%
Cc1cc(C(=O)O)cc(S(=O)(=O)Nc2ccccc2C(=O)NC2CC2)c1C	-1%	2%	15%	16%	.
Cc1ccc(N/N=C(\Cc2nc3ccccc3[nH]2)c2ccccc2)cc1	8%	0.65µM*	0.82µM*	-6%	-7%
Cc1cccc(OCc2ccc(-c3nc(C#N)c(N4CCC(C(N)=O)CC4)o3)o2)c1	11%	?	16µM*	.	23%
COc1ccc(C(=O)N2CCN(CCc3ccccc3)CC2)cc1[N+](=O)[O-]	1%	-20%	?	-8%	-3%
COc1ccc(C(=O)Nc2nnc(S(=O)(=O)N(C)Cc3ccccc3)s2)cc1	3%	-12%	5%	-6%	-1%
Cc1cc(N2CCCCC2)nc2ccc(NC(=O)c3ccc(Br)o3)cc12	4%	?	?	-7%	6%
O=C(NCCc1ccc(C(F)(F)F)cc1)C1CC(=O)N(c2ccc3c(c2)OCCO3)C1 (stereo not drawn)	0%	21µM*	?	-20%	.
COc1cccc(CN2CCC(C(=O)NC(C)c3cccc4ccccc34)CC2)c1 (stereo not drawn)	.	16µM*	23µM*	.	.
CC1CCc2sc(C(=O)OCC(=O)NCc3ccccc3)cc2C1 (stereo not drawn)	-3%	18µM*	21µM*	1%	12%
SMILES	TDP1 block	DT40 TDP1 no CPT	DT40 TDP1 CPT	uPA surface inh	miR-21 act
COC(=O)CSc1nc(-c2cccs2)ccc1C#N	-5%	?	10%	.	-56%
C=CCNC1=C(Cl)C(=O)c2ccccc2C1=O	9%	16µM*	15µM*	-6%	1%
O=C(Cc1ccccc1)NN1C(=O)C2C3C=CC(C4CC34)C2C1=O (stereo not drawn)	-1%	13%	15%	10%	-9%
Nc1nc2ccccc2n1/N=C/c1ccc(-c2ccccc2)o1	8%	16µM*	?	12%	-30%
CCN(CC)C(=O)c1cccc(-c2csc(C(O)c3cccc(Cl)c3)n2)c1 (stereo not drawn)	.	16µM*	?	.	.
Cc1ccnc(NS(=O)(=O)c2ccc(NC(=O)CC(C)c3ccccc3)cc2)n1 (stereo not drawn)	0%	11%	1%	2%	-6%
CCOC(=O)N1CCC(Nc2cc(C)nc3c(-c4ccccc4OC)c(C)nn23)CC1	8%	9.2µM*	5.8µM*	?	16%
CCOC(=O)c1c(NC(=O)C(=O)N/N=C/c2ccc(O)c(OC)c2)sc2c1CCCCC2	3%	23µM*	?	-4%	-6%
Nc1ncnc2c1ncn2[C@H]1C[C@H](O)[C@@H](CO)O1	0%	?	6.5µM*	5%	-1%
COC(=O)CCC(=O)N1CCC(CCC(=O)NCc2ccc(F)cc2)CC1	.	7%	5%	-2%	1%
COc1ccc(CCNC(=O)c2ccc3c(c2)nc2n3CCC(C)C2)cc1OC (stereo not drawn)	8%	?	?	.	28%
CC(C)CCn1c(CN2CC(C)OC(C)C2)nc2c1c(=O)n(C)c(=O)n2C (stereo not drawn)	.	-1%	-2%	0%	1%
CCc1ccccc1N(C)C(=O)CCc1nc(-c2ccc(C)cc2)no1	4%	?	?	-3%	27%
Cc1ccc(S(=O)(=O)/N=C(/c2ccccc2)N(C)C)c(C)c1	0%	-10%	5%	-1%	-1%
CCN1C(=O)/C(=C/C=C2/SCCN2C)SC1=S	1%	13µM*	?	-1%	-66%
Cc1ccc(C(=O)NNC(=O)C(NC(=O)c2cccc(C)c2)C(C)C)cc1 (stereo not drawn)	1%	-16%	-10%	-12%	.
O=C(COc1ccccc1[N+](=O)[O-])NCC1(N2CCOCC2)CCCCC1	0%	21µM*	?	1%	.
C[C@H]1CN=C(N(C)C)N1CC1CCCCC1	-10%	?	-6%	-3%	.
CCN(CC)c1ccc2nc3ccccc3[n+](CC)c2c1	12%	1.8µM*	5.2µM*	-17%	?
Cc1ccc(Nc2nc3ccccc3[nH]2)nc1	5%	16µM*	?	2%	-41%
COc1cc(-c2coc3c(C(=O)NCc4ccc(OC)c(OC)c4)cccc23)ccc1O	.	4.6µM*	5.8µM*	.	.
COCc1cc(C)nc2sc3c(c12)NC(c1ccccc1C(=O)O)N(c1cccc(C(F)(F)F)c1)C3=O (stereo not drawn)	2%	?	29µM*	.	2%
CN1c2c(nc(N)[nH]c2=O)NCC1CNc1ccc(C(=O)NC(CCC(=O)O)C(=O)O)cc1 (stereo not drawn)	.	?	5%	.	.
